Assay outcomes deposited in PubChem by NMMLSC.
The list is not random: actives were taken first. Their share in the collection is about 3.5%.
Anthrax LF inh2 = inhibitors of Bacillus anthracis lethal factor protease; multiplex microsphere protease cleavage assay, LF; inhibition, % at 10 µM; 360,000 compounds, 0.12% hits; AID 588501; also: plate controls were buffer without enzyme for full effect and enzyme alone for no effect
BoNT-A LC inh2 = BoNT A light chain protease inhibition; multiplex microsphere protease substrate cleavage, flow cytometry; inhibition, % at 10 µM; 360,000 compounds, 0.17% hits; also: plate controls were buffer without enzyme for full effect and enzyme alone for no effect
Bead autofluor = counter-screen for toxin protease inhibitors: compound fluorescence; compound autofluorescence counterscreen, microsphere flow cytometry; hits give high values; 360,000 compounds, 3.1% hits; fluorescence intensity (no concentration beside the values); in the data active = fluorescence intensity above about 16000; inconclusive = no clear call, values can overlap the other calls
BoNT-F LC inh = BoNT F light chain protease inhibition; Multiplex microsphere protease cleavage assay, flow cytometry; inhibition, % at 10 µM; 360,000 compounds, 0.22% hits; AID 588497; in the data active = inhibition above about 35%, passing the limit was not always enough; inconclusive = no clear call, values can overlap the other calls; also: plate controls were buffer without enzyme for full effect and enzyme alone for no effect
* hit, by the source's call; ? = inconclusive. Rule as the data show it, unless noted: active = inhibition above about 30%; inconclusive = no clear call, values can overlap the other calls; inactive = below that.

SMILES	Anthrax LF inh2	BoNT-A LC inh2	Bead autofluor	BoNT-F LC inh
O=C(CCC1CCCCC1)Nc1ccccc1-c1ccccc1	-3.8	?	21102*	0.2
CC1=C(C(=O)Nc2ccccc2F)C(c2cccs2)NC(=S)N1 (stereo not drawn)	-1.6	0.8	4809	-4.1
COc1ccc(-c2ccc(=O)[nH]n2)cc1	-2.7	-1.2	20511*	-2.5
CC1(c2ccccc2)NC(=O)N(CC(=O)N2CCN(S(=O)(=O)c3c(F)cccc3F)CC2)C1=O (stereo not drawn)	-0.6	-0.2	6636	-1.0
CCN(C[C@H]1N[C@@](C)(C(=O)OC)[C@H]2C(=O)N(C)C(=O)[C@@H]12)C(=O)Nc1ccccc1	-11.3	-0.3	3433	-5.3
O=S(=O)(Nc1ccccc1F)c1ccc2nsnc2c1	-0.1	-0.1	10528	-5.4
CSc1ncc(C(=O)Nc2ccccc2C)c(C)n1	-11.2	0.8	3901	8.6
COc1ccc(CN2C(=O)c3cccnc3C2Nc2ccc(OC)c(Cl)c2)cc1 (stereo not drawn)	-0.5	?	22056*	2.4
Cc1cccc(OCC(=O)Nc2ccc3nc(C)sc3c2)c1	4.0	1.2	3368	1.8
CCNc1ccc(Br)cc(C(=O)/C=C/c2c(Cl)cccc2Cl)c1=O	28.7	59.0*	6714	16.3
COc1ccc(CN2CCC(=O)NC2=O)cc1	-0.4	-6.0	25338*	-3.6
CN(C)S(=O)(=O)c1cccc(NC(=O)c2ccc(S(=O)(=O)N3CCCC3)cc2)c1	-2.4	2.4	4243	9.4
Cc1cc2cc(CN(Cc3ccc4c(c3)OCO4)C(=O)c3cnccn3)c3nnnn3c2cc1C	-5.7	-1.8	3303	-18.4
Cc1ccc(C(=O)C(OC(=O)CN2C(=O)c3ccccc3C2=O)c2ccccc2)cc1C (stereo not drawn)	-1.4	0.8	22707*	0.6
CCOC(=O)C1=C(CC)OC(N)=C(C#N)C1c1ccc(OC)cc1OC (stereo not drawn)	1.1	?	19947*	6.9
COC(=O)c1cccnc1-n1c(=O)c2cccnc2n(Cc2ccc(Cl)cc2)c1=O	-1.2	0.2	22186*	1.7
Cc1ccc(NC(=O)NNC(=O)C2CC(c3cccs3)=NO2)cc1 (stereo not drawn)	0.0	-0.8	6134	6.5
COc1ccc(-c2cc3nc(C)cc(N4CCN(C(=O)c5ccco5)CC4)n3n2)cc1	-5.9	-0.2	3760	0.8
O=C1CCN(Cc2ccccc2)C(=O)N1	-3.5	0.1	4182	2.5
COc1ccccc1Oc1coc2cc(OC(=O)N3CCOCC3)ccc2c1=O	4.7	2.6	22043*	2.5
CC1Oc2ccccc2N(CC(=O)N2CCCCC2)C1=O (stereo not drawn)	1.4	2.2	3603	3.1
O=C(C1COc2ccccc2O1)N1CCN(c2nc3c(F)cc(F)cc3s2)CC1 (stereo not drawn)	-1.7	1.8	?	-10.0
COc1ccc(-n2nc(C(=O)NCC(=O)NCCCN3CCOCC3)c3ccccc3c2=O)c(OC)c1	-1.5	-0.7	6523	3.0
CCn1cc(C(=O)NCCCOC(C)C)c(=O)c2cc(S(=O)(=O)N3CCC(C)CC3)ccc21	-0.3	-1.0	5258	-0.6
CSc1ncc(Cl)c(C(=O)Nc2nnc(SC)s2)n1	-2.2	0.9	4499	9.9
SMILES	Anthrax LF inh2	BoNT-A LC inh2	Bead autofluor	BoNT-F LC inh
COc1cc(C2C(C#N)=C(N)Oc3c2ccc2ccccc32)ccc1OCC(=O)Nc1ccccc1C (stereo not drawn)	-1.0	?	22354*	-0.4
O=C(NC1CCCCC1)C1(S(=O)(=O)c2ccc(Cl)cc2)CC1	-2.3	-1.0	4799	-2.2
O/N=C/c1cccn1-c1ccc(O)cc1	-0.6	-1.4	23862*	-4.0
CCCCN(C)C1=CC2=CC(=C(C#N)C#N)CCC2CC1 (stereo not drawn)	38.5*	8.6	49793*	108.7*
O=C(N/N=C/c1ccc(-c2ccc(S(=O)(=O)Nc3ncccn3)cc2)o1)c1cc2ccccc2cc1O	3.1	0.2	3223	6.1
O=C1NCCCCC1NS(=O)(=O)c1ccc(Cl)cc1 (stereo not drawn)	-1.9	-1.9	3561	5.7
O=C(NCC1CCCN(C(=O)Cc2ccccc2Cl)C1)c1ccc(F)cc1 (stereo not drawn)	-3.7	-0.1	4138	3.7
Nn1c(-c2ccc(F)cc2)nc2ccccc2c1=O	1.2	-1.9	3604	1.2
C#CCSc1nnc(-c2cccc3ccccc23)o1	-4.0	0.3	16238*	-0.5
CC(C)C[C@H](NC(=O)N1CCn2c1nc1ccccc12)C(=O)N[C@@H](C(=O)O)c1ccccc1	-1.3	-0.2	6166	-7.1
C=C(C)C1CC=C(C)/C(=N/NC(=O)c2ccc(NC(=O)CC)cc2)C1 (stereo not drawn)	-0.5	?	17225*	-8.0
CC(C)[C@H](NC(=O)C1CCN(S(=O)(=O)c2ccccc2)CC1)C(=O)NCc1ccncc1	-3.3	-5.4	6246	-10.5
O=C(Nc1ccc(C2CCCCC2)cc1)C1CCCN(c2ncccn2)C1 (stereo not drawn)	-1.0	?	22140*	6.2
